Bioassay records: PubChem, The Scripps Research Institute Molecular Screening Center
MITF inh: blocks human microphthalmia-associated transcription factor; inhibition, % at 2.6 µM; AlphaScreen MITF homodimerization, bead proximity signal; 650,000 compounds, 0.91% hits; O75030; AID 1259374; in the data active = inhibition above about 50%;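 also: 0% = vehicle wells with protein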
TEAD-YAP block: TEAD-YAP interaction inhibition; AID 1259422; HEK-TIYL cells, TEAD-Gal4/YAP UAS-luciferase luminescence; inhibition, % at 9.12 µM; 640,000 compounds, 1.4% hits; in the data active = inhibition above about 32%;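 also: 0% = median of test compound wells and 100% = reference inhibitor wells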
GPR151 activ: activates the human receptor GPR151; Q8TDV0; PathHunter beta-arrestin GPR151 cells, luminescence; activation, % at 11.2 µM; 650,000 compounds, 1% hits; AID 1508602; in the data active = activation above about 4.9%;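 also: 0% = median of compound wells and 100% = cells with positive control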
FBW7 act: human FBW7 E3 ligase activation, primary screen | AlphaScreen FBW7–phospho-cyclin E peptide binding, activator screen | normalized activity (activation), % at 26.1 µM | 650,000 compounds, 0.13% hits | AID 1259310; in the data active = normalized activity above about 1.9%;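 also: purified mutant Fbw7 with reduced substrate affinity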
Target sequence (Q969H0 whole entry, looked up): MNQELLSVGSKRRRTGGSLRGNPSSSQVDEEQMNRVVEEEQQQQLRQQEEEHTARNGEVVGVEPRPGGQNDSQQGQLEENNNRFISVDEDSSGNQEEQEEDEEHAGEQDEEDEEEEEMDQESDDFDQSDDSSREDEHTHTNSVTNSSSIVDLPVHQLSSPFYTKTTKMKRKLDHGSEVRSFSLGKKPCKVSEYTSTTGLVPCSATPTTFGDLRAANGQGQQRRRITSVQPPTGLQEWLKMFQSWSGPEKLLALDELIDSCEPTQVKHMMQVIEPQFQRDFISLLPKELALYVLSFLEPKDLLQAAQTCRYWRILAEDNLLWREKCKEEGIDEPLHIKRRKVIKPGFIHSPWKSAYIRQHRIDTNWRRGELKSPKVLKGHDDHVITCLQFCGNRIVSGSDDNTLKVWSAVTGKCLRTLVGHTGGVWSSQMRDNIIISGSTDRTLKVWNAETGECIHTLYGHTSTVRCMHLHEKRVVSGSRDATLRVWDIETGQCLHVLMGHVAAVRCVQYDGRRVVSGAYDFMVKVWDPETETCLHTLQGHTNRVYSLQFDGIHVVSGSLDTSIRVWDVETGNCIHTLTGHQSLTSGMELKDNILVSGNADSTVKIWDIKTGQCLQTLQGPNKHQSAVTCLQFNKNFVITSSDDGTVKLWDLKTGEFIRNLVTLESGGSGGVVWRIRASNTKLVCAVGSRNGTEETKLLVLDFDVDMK
GPR151 confirm: human GPR151 activation, confirmation screen; shares compounds with GPR151 activ; GPR151 PathHunter beta-arrestin cells, luminescence, 90 min; % of EA-reagent control over plate median; activation, % at 11.2 µM; 6,700 tested, under 10 active; AID 1508609;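 active = mean percent activation across replicates above the confirmation screen cutoff of 4.91%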
GPR119 ag: activates human GPR119 in a GPR151 counter-screen | shares compounds with GPR151 activ | activation, % at 11.2 µM | AID 1508611 | GPR119 PathHunter beta-arrestin cells, luminescence, 90 min; 0 = compound-well median, 100 = enzyme-acceptor control | 6,700 compounds, 0.3% hits;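 active = mean percent activation in the counterscreen above 29.09%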;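 also: counterscreen on off-target GPR119 to flag nonselective hits from the GPR151 activator screen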
Active calls of the source: *; x = not tested or not shown. Rows were chosen to be rich in hits. Some 3.5% of all compounds tested hit in one or more screens of this group.

SMILES	MITF inh	TEAD-YAP block	GPR151 activ	FBW7 act	GPR151 confirm	GPR119 ag
CCC(=O)NC(=S)Nc1ccc(NC(=O)c2ccc(OC)cc2)cc1	-9	8	6.6*	0	0	7
O=C1NC(c2ccccc2)=NC1(NS(=O)(=O)c1ccc(Cl)cc1)C(F)(F)F (centres undefined)	9	-2	6.9*	0	0	3
CC(=O)C1=C(O)C(=O)N(CCO)C1c1ccc(N(C)C)cc1 (centres undefined)	1	-7	-1	0	x	x
COc1ccc(-n2ncc3c(=O)[nH]cnc32)cc1	12	-2	-1	1	x	x
COc1ccc(C(=O)Cn2c(-c3nnc(C(C)C)o3)cc3ccccc32)cc1	26	-11	1	0	x	x
O=C1SC(c2cc(I)ccc2Cl)=N/C1=C/c1cccc(Cl)c1	-10	-6	1	0	x	x
CCOc1ccc(C2C(C#N)=C(N)Oc3c2c(C)nn3-c2ccccc2)cc1OC (centres undefined)	19	-8	6.4*	0	0	-5
CCN1CC=C2C(C#N)=C(N)C(C#N)(C#N)C(c3c(OC)ccc4ccccc34)C2C1 (centres undefined)	9	-8	5.6*	0	-1	-12
CCOc1ccc(N(CC(=O)NC(C)(C)C)S(=O)(=O)c2ccc(SC)cc2)cc1	3	13	22*	0	0	-4
COc1cccc(CC(=O)N2CCc3nc(-c4ccccc4)c4c(c3C2)CO[C@@H](C)C4)c1	2	x	6.8*	0	0	-5
COc1cc(OC)cc(C(=O)N2CCN(Cc3cccc(Oc4ccccc4)c3)CC2)c1	37	-3	2	0	x	x
Cc1ccccc1C(=O)NC(C)c1nnc2n1CCN(Cc1ccccc1F)CC2 (centres undefined)	6	3	-1	0	x	x
CCN1CCN(C(c2ccccc2)c2sc3nc(-c4ccco4)nn3c2O)CC1 (centres undefined)	-12	3	5.3*	0	-1	2
O=C(CNC(=O)c1ccccc1C(F)(F)F)N/N=C/c1ccc(Br)cc1	5	-3	0	0	x	x
Cc1cc(C)n2ncc(C(=O)Nc3cccnc3Cl)c2n1	19	-11	-1	0	x	x
O=C(NCC1(c2cccs2)CCOCC1)c1ccccc1	-4	-11	4	0	x	x
Cc1cc2[nH]c(=O)c(=O)[nH]c2cc1S(=O)(=O)NC1CCC(C)CC1 (centres undefined)	2	-6	7.4*	0	1	3
COc1ccc2c(c1)O/C(=C\c1ccc(OC)c(OC)c1)C2=O	6	2	5.5*	0	-1	1
COC(=O)COc1ccc(S(=O)(=O)Nc2ccc(NC(C)=O)cc2)cc1C	6	2	6.2*	0	1	-10
Cc1cc(C(F)(F)F)nn1CC(=O)Nc1cc(Oc2cccnc2)cc([N+](=O)[O-])c1	-9	-4	2	0	x	x
O=C1NCC(O)=C1C=Nc1ccccc1	-2	3	5.2*	0	-2	-15
CCOC(=O)C1=C(C)NC2=C(C(=O)C(C(=O)OCC)C(c3ccccc3OC)C2)C1c1ccc(OCc2ccccc2)c(OC)c1 (centres undefined)	5	0	8.7*	0	0	-4
CN(CCNC(=O)Cn1ncc2c3ccccc3n(C)c2c1=O)C1CCCCC1	-8	-13	0	0	x	x
CC(=O)CN1C(=O)C(=O)c2cc(Br)ccc21	24	10	0	0	x	x
CCOP(=O)(OCC)c1nc(-c2cccc([N+](=O)[O-])c2)oc1N1CCCCC1	3	-5	11*	0	1	5
SMILES	MITF inh	TEAD-YAP block	GPR151 activ	FBW7 act	GPR151 confirm	GPR119 ag
O=C(c1ccccc1F)N1CCC[C@@H]1Cn1nc(-c2cccs2)ccc1=O	7	10	0	0	x	x
O=C(Nc1nnc(-c2ccc(Cl)cc2)o1)c1cccc(C(F)(F)F)c1	x	x	0	x	x	x
O=C(CCl)Nc1ccccc1N1CCCCCC1	-3	14	-1	0	x	x
COc1ccc(C(=O)CC(=O)C(=O)NC2CCCCC2)cc1	15	0	0	1	x	x
COc1ccc(S(=O)(=O)NCC2(c3ccc(F)cc3)CC2)cc1Cl	1	-1	0	0	x	x
COc1ccc2ccccc2c1/C=C(\C#N)c1ccccn1	0	-10	5.2*	0	0	10
